Values joined by “and” are separate entries in the source; they are usually repeats but may differ in a detail not shown here. Equal values may be shown once. Active and inactive are the calls of the source. The calls were made as follows: active = hit-call score of the fitted dose curve at least 0.9, where 1 is the maximum; inactive = score below 0.9.

The source of these data is PubChem BioAssay (EPA / NIEHS).

Read-out in this experiment: cysteine-aspartic acid protease (CASP8), CASP8 (gene 841)
Kind of experiment: LTEA_HepaRG_CASP8: Life Technologies and Expression Analysis (LTEA) Assay for cysteine-aspartic acid protease (CASP8) using HepaRG (AID 2283480). The conditions noted are these: mRNA level, 48 h; actives raise or lower the signal. The procedure: LTEA_HepaRG is a cell based, multiplexed-readout assay that uses HepaRG, a human liver cell line, with measurements taken at 48 hours after chemical dosing on a 96-well plate.LTEA_HepaRG_CASP8 is one of 102 assay component(s) measured in the LTEA HepaRG cell culture assay. It is a marker of Cell proliferation, survival, death.Data from the assay component LTEA_HepaRG_CASP8 was analyzed into 1 endpoint. This assay endpoint, LTEA_HepaRG_CASP8, was analyzed with bidirectional fitting relative to DMSO as the negative control and baseline of activity. Using a type of inducible reporter, measures of mRNA induction for gain or loss-of-signal activity can be used to understand regulation of transcription factor activity. To generalize the intended target to other relatable targets, this assay endpoint is annotated to the protease intended target family, where the subfamily is cysteine protease.
A total of 1060 chemcials from the ToxCast library were tested in eight-point concentration-response experiments. Cell culture and cytotoxicity assays were conducted at Thermo Fisher Scientific's Custom Services facility (Madison, WI). A single lot of human HepaRG cells (Thermo Fisher Scientific, Frederick, MD) was used for the cell culture experiments. 96-well format collagen type I coated plates of human HepaRG cells were prepared using established methods. Briefly, cryopreserved HepaRG cells were thawed, plated at a density of approximately 100,000 cells/well in HepaRG Thaw, Plate, and General Purpose media (HPRG770, Thermo Fisher Scientific), and incubated for 48 hours. 0.5% DMSO was selected as vehicle control to balance the requisite need of DMSO in HepaRG cultures to maintain differentiation (for example, baseline metabolism, proportions of hepatocytes vs. cholangiocytes), while enabling further hepatic receptor pathway activation (for example, PXR and CAR) in response to chemical exposure. 48 hours after plating, the culture medium was replaced with HepaRG Serum-Free Incudtion Media. Cells were exposed to each test chemical in duplicate and maintained in CO2 incubators for another 48 hours. Chemical plates were thawed to room temperature and 200x concentrations of treatment groups were prepared. 8-point conentration-reponse curves were made with the highest exposure at 100 uM, followed by half-log dilutions, all in 0.5% DMSO. Each test plate contained variouse controls, induction positive controls (1mM phenobarbital), cytotoxicity positive controls ([…] aflatoxin B1), vehicle controls (0.5% DMSO), and total lysis controls (0.5% DMSO). Cell morphology images were taken using an Essen IncuCyte FLR automated microscope, with six 96-well plates imaged in about 24 minutes. Images were captured and exported and JPEG files. Spent culture media was transfered to black-well plates for the LDH assay, and remaining media was sorted at -80 C for later use. Cells were treated with RLT buffer and frozen until shipped for gene expression analysis. Total RNA was isolated from the cell suspension in 75 uL of Buffer RLT (Qiagen, Germantown, MD 20874) by Quintiles/Expression Analysis (Durham, NC) using a custom isolation procedure. Total RNA from each plate well was transferred to a preamplification plate. Fluidigm's 96.96 Dynamic ArrayTM (Fluidigm, Amsterdam, the Netherlands) technology was used for gene expression analyses by quantitative reverse transcription polymerase chain reaction (qRT-PCR, performed by Quintiles/Expression Analysis, Durham, NC)89. Standard TaqManTM Assays (Applied Biosystems/ThermoFisher Scientific, Foster City, CA) were used to assess the expression of 93 genes selected based on their selectivity and sensitivity to important hepatic receptors known to be modulated by environmental chemicals; importance in human hepatocyte functionality; and hepatotoxicity. […]
For the molecule `CCN(CC)C(=O)c1cccc(C)c1`, the outcome was inactive.

Consider `CCCCOCCOCCOCc1cc2c(cc1CCC)OCO2`, for which the molecule was classed as inactive.

For the molecule `CCCCOC(=O)[C@@H](C)Oc1ccc(Oc2ccc(C(F)(F)F)cn2)cc1`, the outcome was inactive.

For the molecule `CC(C)CCCCCCc1ccc(O)cc1`, the call was inactive.

In the case of `C[C@]12C[C@H](O)[C@H]3[C@@H](CCC4=CC(=O)CC[C@@]43C)[C@@H]1CC[C@@H]2C(=O)CO`, the result was inactive.

Consider `CCOC(=O)COc1cc(-n2ncc(C(F)(F)F)c(C)c2=O)c(F)cc1Cl`, for which the molecule was called inactive.

As for `CC(=O)S[C@@H]1CC2=CC(=O)CC[C@]2(C)[C@H]2CC[C@@]3(C)[C@@H](CC[C@@]34CCC(=O)O4)[C@H]12`, the call was inactive.

For `c1ccc(Nc2ccccc2)cc1`, the call was inactive.

In the case of `c1ccc2[nH]c(-c3cscn3)nc2c1`, the call was inactive.

`CN(C)C(=O)Nc1ccc(Cl)c(Cl)c1`: the molecule was classed as inactive.

Consider `CC1(C)C(C=C(Cl)Cl)C1C(=O)OCc1cccc(Oc2ccccc2)c1` (stereo not given), for which the call was inactive.

In the case of `C=CCOC(Cn1ccnc1)c1ccc(Cl)cc1Cl` (stereo not given), the AC50 was 84 µM (active).

With `OB(O)O`, the result was inactive.

Take `O=C(O)C1(C(=O)Nc2ccc(Cl)cc2Cl)CC1`: the molecule was called inactive.

As to `CCCCC(CC)COC(=O)c1ccccc1C(=O)O` (stereo not given), the result was inactive.

Regarding `CCCOC(=O)NCCCN(C)C`, the outcome was inactive.

With `S=C(S)NCCNC(=S)S.[Mn+2].[S-]C([S-])=NCCN=C([S-])[S-].[Zn+2]`, the AC50 is 1.18 µM (active) and 2.18 µM (active) and 1.55 µM (active).

As to `CC(=O)[C@H]1CC[C@H]2[C@@H]3CCC4=CC(=O)CC[C@]4(C)[C@H]3CC[C@]12C`, the half-maximal activity concentration (AC50) was 82.2 µM (active).

For `O=C(c1ccccc1)C1CCCCC1`, the result was inactive.

Take `COC(=O)c1ccccc1C(=O)O`: the call was inactive.

With `S=C([S-])NCCNC(=S)[S-].[Mn+2]`, the AC50 was 3.99 µM (active).

`CCCN(CCC)c1c([N+](=O)[O-])cc(C(F)(F)F)c(N)c1[N+](=O)[O-]`: the result was inactive.

For `O=C(O)c1ccccc1`, the call was inactive.

As for `C#C[C@]1(O)CC[C@H]2[C@@H]3CCC4=CC(=O)CC[C@@H]4[C@H]3CC[C@@]21CC`, the result was inactive.

Consider `CCCCOC(=O)C(C)Oc1ccc(Oc2ccc(C(F)(F)F)cn2)cc1` (stereo not given), for which the call was inactive.

Take `CCSC(=O)N(CC(C)C)CC(C)C`: the outcome was inactive.

Take `CC(C)(c1ccc(O)cc1)c1ccc(O)cc1`: the molecule was classed as inactive.

In the case of `C#CCOC(=O)[C@@H](C)Oc1ccc(Oc2ncc(Cl)cc2F)cc1`, the outcome was inactive.

For `COc1c(Cl)ccc(Cl)c1C(=O)O`, the molecule was called inactive.

`CCCCC(CC)CN1C(=O)C2C3C=CC(C3)C2C1=O` (stereo not given): the molecule was classed as inactive.

In the case of `COC(=O)CSc1cc(N=c2sc(=O)n3n2CCCC3)c(F)cc1Cl`, the molecule was called inactive.

As to `O=C(c1ccc(O)cc1O)c1ccc(O)cc1O`, the molecule was called inactive.

For `CSC(=O)c1cccc2nnsc12`, the molecule was called inactive.

On to `CCCOC(=O)c1ccc(C(=O)OCCC)nc1`, for which the result was inactive.

Regarding `COCCO`, the molecule was classed as inactive.

On to `C[C@]12CC[C@@H]3c4ccc(O)cc4C[C@@H](CCCCCCCCCS(=O)CCCC(F)(F)C(F)(F)F)[C@H]3[C@@H]1CC[C@@H]2O` (stereo not given in full), for which the call was inactive.

On to `N[C@@H](Cc1cc(I)c(Oc2ccc(O)c(I)c2)c(I)c1)C(=O)O`, for which the outcome was inactive.

As for `CCCCCOC(=O)COc1cc(N2C(=O)C3=C(CCCC3)C2=O)c(F)cc1Cl`, the result was inactive.

Consider `CCOC(=O)NCCOc1ccc(Oc2ccccc2)cc1`, for which the molecule was called inactive.

`CCCN(CCC)C(=O)SCC`: the call was inactive.

By AC50 is commonly meant the concentration giving half of the maximal activity seen.
